Source: the supplement of paper PMC10849652
Of roughly 8,800 targets only a part is listed; those with a hit were picked by preference. About 0.5% of all pairs of compound and target were hits.

Assays:
Assay in all cases: log2 fold change, soluble protein after heating vs DMSO (PISA); higher = thermal stabilisation; K562 lysate, 10 uM; active = over 0.2 and 3.5 SD of the protein, either way, in both replicates (recomputed)
[1] = compound: Cc1cn(-c2cc(NC(=O)c3ccc(C)c(Nc4nccc(-c5cccnc5)n4)c3)cc(C(F)(F)F)c2)cn1 [nilotinib]
In short: (§1)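 K562 pellets were dounce-homogenised in PBS pH 7.4 with 1 mM MgCl2, and the crude extract at 1 mg/mL protein was treated with 10 μM compound for 30 min. Aliquots were heated for 3 min across 48°C-58°C, pooled, and brought to 0.5% NP-40 at 4°C; soluble protein was the supernatant after 21,000xg for 90 min. Soluble protein was quantified by TMTpro 16plex LC-MS/MS with channel sums equalised, and reported as log2 fold change in thermal stability against DMSO controls, with values from duplicates.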

[2] = compound: Cc1nc(Nc2n[nH]c3c2CN(C(=O)N[C@H](CN(C)C)c2ccccc2)C3(C)C)c2sccc2n1
In short: as §1

[3] = compound: Cc1nc(Nc2ncc(C(=O)Nc3c(C)cccc3Cl)s2)cc(N2CCN(CCO)CC2)n1 [dasatinib]
In short: as §1

[4] = compound: Cc1ncc(-c2ccnc(Nc3ccc(S(C)(=O)=O)cc3)n2)n1C(C)C
In short: as §1

[5] = compound: Cn1cc(-c2ccc3c(c2)CCN3C(=O)Cc2cccc(C(F)(F)F)c2)c2c(N)ncnc21
In short: as §1

[6] = compound: Cn1cc(CNCC2CCN(c3ncc(C(=O)NO)cn3)CC2)c2ccccc21 [quisinostat]
In short: as §1

[7] = compound: Cn1cncc1[C@@](N)(c1ccc(Cl)cc1)c1ccc2c(c1)c(-c1cccc(Cl)c1)cc(=O)n2C [tipifarnib]
In short: as §1

[8] = compound: NC(=O)Nc1cc(-c2cccc(F)c2)sc1C(=O)N[C@H]1CCCNC1
In short: as §1

[9] = compound: NC(=O)c1cnc(N[C@@H]2CCCC[C@@H]2N)nc1Nc1cccc(-n2nccn2)c1
In short: as §1

[10] = compound: O=C1NC(=O)C(c2cnc3ccccn23)=C1c1cn2c3c(cc(F)cc13)CN(C(=O)N1CCCCC1)CC2
In short: as §1

[11] = compound: c1cn2cc(-c3ccc4cn[nH]c4c3)nc(Nc3ccc(N4CCOCC4)cc3)c2n1 [entospletinib]
In short: as §1

[12] = compound: NC1(c2ccc(-c3nc4ccn5c(=O)[nH]nc5c4cc3-c3ccccc3)cc2)CCC1
In short: as §1

[13] = compound: NCC(=O)Nc1ccc(-n2nc(C(F)(F)F)cc2-c2ccc3c(ccc4ccccc43)c2)cc1
In short: as §1

[14] = compound: O=C(CCCCCCC(=O)Nc1ccccc1)NO [vorinostat]
In short: as §1

[15] = compound: O=C(O)c1ccc2c(c1)nc(Nc1cccc(Cl)c1)c1ccncc12 [silmitasertib]
In short: as §1

Measured: log2 fold change

TCF4 (UniProt P15884)
inactive: [1] -0.004 | [2] -0.139 | [3] 0.077 | [4] -0.057 | [5] 0.01 | [6] 0.161 | [7] -0.147 | [8] 0.064 | [9] 0.016 | [10] 0.078 | [11] -0.074

TOX4 (UniProt O94842)
UniProt O94842, sequence (O94842 whole entry, looked up): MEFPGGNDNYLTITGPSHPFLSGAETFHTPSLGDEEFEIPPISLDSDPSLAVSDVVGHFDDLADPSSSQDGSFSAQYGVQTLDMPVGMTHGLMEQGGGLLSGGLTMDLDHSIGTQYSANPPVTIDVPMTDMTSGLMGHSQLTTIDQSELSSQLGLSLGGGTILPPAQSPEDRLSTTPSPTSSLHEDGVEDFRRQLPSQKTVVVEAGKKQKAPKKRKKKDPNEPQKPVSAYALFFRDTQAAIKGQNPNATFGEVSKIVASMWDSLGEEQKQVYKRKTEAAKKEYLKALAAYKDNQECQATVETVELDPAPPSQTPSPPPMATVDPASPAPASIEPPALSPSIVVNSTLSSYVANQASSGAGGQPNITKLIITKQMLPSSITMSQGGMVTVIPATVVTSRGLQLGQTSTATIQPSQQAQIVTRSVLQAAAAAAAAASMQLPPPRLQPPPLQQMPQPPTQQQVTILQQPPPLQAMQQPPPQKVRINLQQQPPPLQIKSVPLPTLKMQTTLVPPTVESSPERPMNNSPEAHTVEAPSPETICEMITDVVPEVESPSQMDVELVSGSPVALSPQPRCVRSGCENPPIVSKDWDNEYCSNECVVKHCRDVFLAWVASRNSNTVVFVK
inactive: [1] -0.056 | [2] -0.019 | [3] 0.001 | [4] 0.073 | [5] 0.009 | [6] -0.018 | [7] -0.02 | [8] -0.017 | [9] 0.017 | [12] 0.034 | [13] -0.021 | [14] -0.018 | [15] -0.037 | [10] -0.025 | [11] -0.006

TRAF7 (UniProt Q6Q0C0)
UniProt Q6Q0C0, sequence (Q6Q0C0 whole entry, looked up): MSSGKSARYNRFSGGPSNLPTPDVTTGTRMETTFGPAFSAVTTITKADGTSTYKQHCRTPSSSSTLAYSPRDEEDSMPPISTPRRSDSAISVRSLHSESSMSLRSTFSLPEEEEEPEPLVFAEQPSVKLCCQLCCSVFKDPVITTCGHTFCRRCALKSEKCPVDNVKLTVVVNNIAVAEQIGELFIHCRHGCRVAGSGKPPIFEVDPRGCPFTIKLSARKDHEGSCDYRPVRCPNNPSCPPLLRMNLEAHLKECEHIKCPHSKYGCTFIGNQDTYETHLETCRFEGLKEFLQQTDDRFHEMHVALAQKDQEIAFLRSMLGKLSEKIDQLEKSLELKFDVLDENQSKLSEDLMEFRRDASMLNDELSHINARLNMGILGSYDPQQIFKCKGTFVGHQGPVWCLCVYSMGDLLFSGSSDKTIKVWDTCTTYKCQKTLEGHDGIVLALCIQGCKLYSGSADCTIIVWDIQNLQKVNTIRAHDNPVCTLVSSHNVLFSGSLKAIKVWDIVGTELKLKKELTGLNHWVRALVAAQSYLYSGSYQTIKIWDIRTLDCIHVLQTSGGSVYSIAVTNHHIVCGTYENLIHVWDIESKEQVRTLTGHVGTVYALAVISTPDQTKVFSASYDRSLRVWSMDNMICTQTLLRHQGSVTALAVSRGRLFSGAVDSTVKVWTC
inactive: [1] 0.16 | [2] 0.027 | [3] -0.005 | [4] 0.154 | [5] 0.163 | [6] -0.035 | [7] -0.1 | [8] -0.033 | [13] 0.052 | [10] 0.059 | [11] 0.058

TLE3 isoform 5 (UniProt Q04726)
inactive: [1] 0.142 | [2] -0.174 | [3] -0.007 | [4] -0.06 | [5] 0.028 | [6] -0.102 | [7] 0.05 | [8] -0.009 | [9] 0.024 | [12] 0.058 | [14] 0.144 | [15] 0.019 | [10] -0.058 | [11] -0.002

TJP1 (UniProt G3V1L9)
active: [14] -0.484
inactive: [1] 0.093 | [2] 0.051 | [3] 0.083 | [4] 0.11 | [5] -0.139 | [6] 0.137 | [7] -0.078 | [8] 0.022 | [12] -0.08 | [13] -0.044 | [15] -0.061 | [10] 0.127

TPX2 (UniProt Q9ULW0)
UniProt Q9ULW0, sequence (Q9ULW0 whole entry, looked up): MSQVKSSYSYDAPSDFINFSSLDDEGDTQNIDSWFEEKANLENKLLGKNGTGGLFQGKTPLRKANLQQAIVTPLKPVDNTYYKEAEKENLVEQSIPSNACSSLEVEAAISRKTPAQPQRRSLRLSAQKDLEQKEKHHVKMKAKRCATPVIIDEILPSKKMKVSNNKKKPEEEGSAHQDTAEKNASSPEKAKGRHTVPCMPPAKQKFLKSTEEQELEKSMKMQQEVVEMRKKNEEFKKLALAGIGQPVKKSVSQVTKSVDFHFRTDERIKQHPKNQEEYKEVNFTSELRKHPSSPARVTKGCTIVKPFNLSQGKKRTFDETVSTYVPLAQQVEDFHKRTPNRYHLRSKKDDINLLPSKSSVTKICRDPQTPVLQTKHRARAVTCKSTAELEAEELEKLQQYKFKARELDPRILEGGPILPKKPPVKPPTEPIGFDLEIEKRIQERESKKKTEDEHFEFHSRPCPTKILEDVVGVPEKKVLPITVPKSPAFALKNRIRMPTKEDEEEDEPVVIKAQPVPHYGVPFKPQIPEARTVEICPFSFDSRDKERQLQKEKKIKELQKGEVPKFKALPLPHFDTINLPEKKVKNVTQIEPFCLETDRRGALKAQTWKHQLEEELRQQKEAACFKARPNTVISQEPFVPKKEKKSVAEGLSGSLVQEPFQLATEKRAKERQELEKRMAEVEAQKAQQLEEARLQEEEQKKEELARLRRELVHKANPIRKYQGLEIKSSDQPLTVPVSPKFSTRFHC
active: [14] -0.498
inactive: [1] -0.001 | [2] 0.007 | [3] -0.002 | [4] 0.002 | [5] 0 | [6] -0.04 | [7] -0.007 | [8] -0.021 | [9] -0.02 | [12] -0.004 | [13] 0.003 | [15] -0.04 | [10] 0.009 | [11] 0.015

TRIM65 (UniProt Q6PJ69)
inactive: [1] -0.025 | [2] -0.008 | [3] -0.059 | [4] -0.021 | [5] 0.005 | [6] -0.016 | [7] -0.004 | [8] 0 | [9] 0.08 | [12] -0.017 | [13] 0.018 | [14] -0.094 | [15] -0.006 | [10] 0.002 | [11] -0.009

TK1 (UniProt K7ERV3)
inactive: [1] -0.024 | [2] -0.134 | [3] -0.114 | [4] 0.086 | [5] 0.02 | [6] -0.059 | [7] 0.059 | [8] 0.122 | [12] -0.016 | [13] -0.018 | [14] 0.086 | [15] 0.01 | [10] -0.014 | [11] -0.013

TOPBP1 (UniProt Q92547)
inactive: [1] 0.013 | [2] -0.056 | [3] 0.003 | [4] 0.006 | [5] 0.02 | [6] -0.018 | [7] 0.049 | [8] -0.002 | [9] 0.039 | [12] -0.007 | [13] 0.032 | [15] 0.019 | [10] -0.074 | [11] 0.028
active: [14] -0.387

TUBGCP5 (UniProt Q96RT8)
inactive: [1] 0.024 | [2] 0.04 | [3] 0.119 | [4] 0.048 | [5] -0.094 | [6] 0.203 | [7] 0.012 | [8] 0.077 | [13] -0.029 | [10] 0.042 | [11] -0.105
active: [9] -0.68

TUBB (UniProt P07437)
active: [14] -0.529
inactive: [1] 0.067 | [2] 0.016 | [3] -0.043 | [4] -0.001 | [5] -0.011 | [6] 0.004 | [7] 0.022 | [8] 0.048 | [9] -0.022 | [12] -0.003 | [13] 0.025 | [15] 0.009 | [10] 0.032 | [11] -0.018

TNFAIP3 (UniProt P21580)
UniProt P21580, sequence (P21580 whole entry, looked up): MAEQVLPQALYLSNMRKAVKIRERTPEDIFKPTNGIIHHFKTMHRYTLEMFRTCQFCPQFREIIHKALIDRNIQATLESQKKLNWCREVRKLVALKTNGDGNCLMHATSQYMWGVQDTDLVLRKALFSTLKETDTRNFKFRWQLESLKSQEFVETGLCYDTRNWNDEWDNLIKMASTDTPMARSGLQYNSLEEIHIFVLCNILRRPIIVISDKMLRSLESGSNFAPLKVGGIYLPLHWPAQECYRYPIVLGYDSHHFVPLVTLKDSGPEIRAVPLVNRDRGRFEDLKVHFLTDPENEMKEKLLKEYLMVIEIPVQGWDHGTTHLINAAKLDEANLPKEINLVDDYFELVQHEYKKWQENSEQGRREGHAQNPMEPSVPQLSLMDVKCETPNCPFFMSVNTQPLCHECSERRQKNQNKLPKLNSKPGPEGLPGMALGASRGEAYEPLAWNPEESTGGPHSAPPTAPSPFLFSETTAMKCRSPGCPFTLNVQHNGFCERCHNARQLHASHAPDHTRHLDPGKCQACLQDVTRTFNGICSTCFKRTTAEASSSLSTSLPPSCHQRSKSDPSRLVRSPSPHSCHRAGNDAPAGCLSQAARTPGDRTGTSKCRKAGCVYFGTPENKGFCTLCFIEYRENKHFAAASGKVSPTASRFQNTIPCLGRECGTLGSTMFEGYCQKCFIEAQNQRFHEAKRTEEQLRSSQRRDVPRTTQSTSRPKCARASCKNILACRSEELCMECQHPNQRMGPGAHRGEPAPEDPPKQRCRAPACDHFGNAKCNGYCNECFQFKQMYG
inactive: [1] 0.038 | [2] -0.01 | [3] -0.002 | [4] -0.04 | [5] 0.033 | [6] 0.008 | [7] -0.068 | [8] 0.025 | [9] 0.01 | [12] 0.003 | [14] -0.12 | [15] -0.003 | [10] 0.004 | [11] 0.044

TMEM14C (UniProt Q9P0S9)
UniProt Q9P0S9, sequence (Q9P0S9 whole entry, looked up): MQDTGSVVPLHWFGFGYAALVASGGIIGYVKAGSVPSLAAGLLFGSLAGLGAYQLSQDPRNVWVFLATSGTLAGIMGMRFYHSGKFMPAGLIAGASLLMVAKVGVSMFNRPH
inactive: [1] 0.065 | [2] -0.089 | [3] 0.031 | [4] 0.13 | [5] 0.029 | [6] -0.299 | [7] -0.017 | [8] 0.029 | [9] -0.13 | [12] -0.07 | [13] -0.032 | [14] -0.018 | [15] 0.013 | [10] 0.058 | [11] 0.091

UBXN2B (UniProt Q14CS0)
UniProt Q14CS0, sequence (Q14CS0 whole entry, looked up): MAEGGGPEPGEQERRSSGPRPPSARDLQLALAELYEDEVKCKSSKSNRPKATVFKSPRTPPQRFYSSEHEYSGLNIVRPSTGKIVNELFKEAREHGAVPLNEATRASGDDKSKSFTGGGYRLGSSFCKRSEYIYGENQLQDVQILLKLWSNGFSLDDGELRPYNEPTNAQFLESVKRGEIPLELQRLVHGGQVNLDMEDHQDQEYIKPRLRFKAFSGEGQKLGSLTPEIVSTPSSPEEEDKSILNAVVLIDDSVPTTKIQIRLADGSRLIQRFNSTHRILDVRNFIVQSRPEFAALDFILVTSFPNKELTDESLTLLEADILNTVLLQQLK
inactive: [1] -0.04 | [2] -0.068 | [3] 0.08 | [4] -0.208 | [5] -0.099 | [7] 0.021 | [9] -0.024 | [12] -0.06 | [13] 0.095 | [14] 0.085 | [15] 0.053 | [11] -0.032

TUBAL3 (UniProt A6NHL2)
UniProt A6NHL2, sequence (A6NHL2 whole entry, looked up): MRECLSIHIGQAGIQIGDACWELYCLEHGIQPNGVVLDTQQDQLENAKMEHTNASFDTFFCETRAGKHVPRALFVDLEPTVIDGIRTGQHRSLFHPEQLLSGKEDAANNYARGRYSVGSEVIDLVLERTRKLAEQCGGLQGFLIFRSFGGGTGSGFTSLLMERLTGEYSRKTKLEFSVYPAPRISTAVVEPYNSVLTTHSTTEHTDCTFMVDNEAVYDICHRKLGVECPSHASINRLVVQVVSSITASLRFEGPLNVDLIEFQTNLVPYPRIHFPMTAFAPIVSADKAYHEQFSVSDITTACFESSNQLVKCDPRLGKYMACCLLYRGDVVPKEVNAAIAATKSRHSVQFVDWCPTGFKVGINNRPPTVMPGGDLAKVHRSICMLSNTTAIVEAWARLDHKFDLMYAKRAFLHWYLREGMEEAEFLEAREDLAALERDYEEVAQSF
inactive: [1] 0.068 | [2] -0.189 | [3] -0.074 | [4] 0.103 | [5] 0.082 | [7] 0.141 | [9] -0.025 | [12] -0.142 | [13] 0.083 | [14] -0.195 | [15] 0.069 | [11] -0.026

TSPAN3 (UniProt O60637)
inactive: [1] 0.004 | [2] -0.003 | [3] 0.118 | [4] -0.199 | [5] 0.033 | [7] -0.032 | [9] -0.098 | [12] 0.015 | [13] -0.124 | [14] 0.105 | [15] -0.056 | [11] -0.005

TUBB4A (UniProt P04350)
inactive: [1] 0.027 | [2] -0.026 | [3] 0.003 | [4] -0.023 | [5] 0.067 | [6] -0.196 | [7] 0.027 | [8] 0.085 | [9] 0.011 | [12] 0.023 | [15] 0.065 | [10] 0.095 | [11] -0.056
active: [14] -0.448

TROAP (UniProt Q12815)
inactive: [1] -0.041 | [2] 0.023 | [3] -0.071 | [4] 0.037 | [5] 0.043 | [6] -0.096 | [7] -0.005 | [8] 0.007 | [9] 0.031 | [12] -0.018 | [13] 0.003 | [15] 0.003 | [10] 0.014 | [11] -0.057
active: [14] -0.382

UBE3C (UniProt Q15386)
inactive: [1] -0.006 | [2] 0.025 | [3] -0.047 | [4] -0.017 | [5] 0.049 | [6] 0.013 | [7] 0.01 | [8] 0.061 | [9] 0.027 | [12] -0.053 | [13] -0.009 | [15] -0.001 | [10] 0 | [11] 0.05
active: [14] -0.479

TLE3 isoform 4 (UniProt Q04726)
inactive: [1] 0.011 | [2] 0.053 | [3] -0.002 | [4] 0.001 | [5] -0.038 | [6] 0.008 | [7] -0.003 | [8] 0.012 | [9] 0.001 | [12] -0.003 | [13] 0.011 | [14] 0.047 | [15] -0.052 | [10] -0.018 | [11] -0.009

TRMT10A (UniProt Q8TBZ6)
inactive: [1] 0.008 | [2] -0.027 | [3] -0.07 | [4] 0.019 | [5] 0.013 | [6] -0.028 | [7] 0.005 | [8] 0.01 | [9] 0.028 | [12] -0.01 | [13] 0.032 | [14] 0.072 | [15] -0.058 | [10] -0.063 | [11] -0.012

TRIM33 isoform 2 (UniProt Q9UPN9)
UniProt Q9UPN9, sequence (Q9UPN9 whole entry, looked up): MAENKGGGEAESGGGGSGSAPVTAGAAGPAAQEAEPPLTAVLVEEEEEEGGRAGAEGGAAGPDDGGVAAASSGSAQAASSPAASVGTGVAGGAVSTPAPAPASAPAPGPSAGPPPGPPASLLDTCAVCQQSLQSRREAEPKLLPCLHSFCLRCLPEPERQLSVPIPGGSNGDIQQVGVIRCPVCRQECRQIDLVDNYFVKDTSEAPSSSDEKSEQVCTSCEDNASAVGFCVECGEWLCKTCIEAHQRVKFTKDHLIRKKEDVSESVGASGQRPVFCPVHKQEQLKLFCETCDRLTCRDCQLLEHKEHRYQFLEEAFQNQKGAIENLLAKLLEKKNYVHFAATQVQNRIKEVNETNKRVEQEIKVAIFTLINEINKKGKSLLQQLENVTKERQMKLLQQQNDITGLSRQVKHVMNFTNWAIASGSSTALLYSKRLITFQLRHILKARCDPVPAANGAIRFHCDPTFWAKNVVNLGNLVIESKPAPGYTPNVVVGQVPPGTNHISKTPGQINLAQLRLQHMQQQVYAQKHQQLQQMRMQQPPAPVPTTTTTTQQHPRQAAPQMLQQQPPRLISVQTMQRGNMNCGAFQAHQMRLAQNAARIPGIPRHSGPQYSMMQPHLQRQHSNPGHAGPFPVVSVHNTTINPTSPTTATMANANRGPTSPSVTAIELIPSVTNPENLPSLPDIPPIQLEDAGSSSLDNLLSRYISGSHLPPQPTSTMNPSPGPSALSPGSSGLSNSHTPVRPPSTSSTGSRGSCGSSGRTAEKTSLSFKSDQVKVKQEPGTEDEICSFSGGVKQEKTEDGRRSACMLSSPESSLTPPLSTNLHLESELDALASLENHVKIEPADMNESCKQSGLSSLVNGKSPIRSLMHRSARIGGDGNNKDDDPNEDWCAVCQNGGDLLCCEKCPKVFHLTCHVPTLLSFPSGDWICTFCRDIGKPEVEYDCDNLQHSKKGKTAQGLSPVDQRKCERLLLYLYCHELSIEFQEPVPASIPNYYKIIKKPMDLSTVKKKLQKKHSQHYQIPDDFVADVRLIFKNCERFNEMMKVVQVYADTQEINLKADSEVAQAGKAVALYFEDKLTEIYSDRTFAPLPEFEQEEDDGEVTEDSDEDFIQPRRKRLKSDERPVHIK
active: [14] -0.393
inactive: [1] 0.004 | [2] -0.012 | [3] -0.044 | [4] -0.015 | [5] 0.021 | [6] -0.035 | [7] 0.021 | [8] -0.01 | [9] 0.01 | [12] -0.025 | [13] -0.005 | [15] -0.026 | [10] -0.04 | [11] -0.024
